Test results taken from the supplement of paper PMC9177965.
Where “and” joins values, the source holds several entries; their conditions need not be identical. Equal entries are not always repeated.

tested on: HT29 sg-Ctrl (RNF43 wildtype); assay: cell viability activity relative to DMSO (negative = inhibition); higher = more viable cells (less growth inhibition); conditions: 5 µM; 96 h
Procedure: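 Broad Repurposing Library primary screen at a single dose of 5 uM. HT29 sg-Ctrl and HT29 RNF43 G659fs CRISPR-edited isogenic cells were seeded at 2500 cells/well in 384-well plates in duplicate and treated for 96 h. Viability was read by CellTiter-Glo and reported as % activity relative to DMSO, with MG132 as the positive control (negative = growth inhibition).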

Row | Structure (SMILES) | cell viability activity
1 | Cn1c(COP(=O)(NCCBr)NCCBr)cnc1[N+](=O)[O-] | -27.3%
2 | C/C(=C\c1csc(C)n1)[C@@H]1C[C@@H]2O[C@]2(C)CCC[C@H](C)[C@H](O)[C@@H](C)C(=O)C(C)(C)[C@@H](O)CC(=O)O1 | -72.3%
3 | CC(C)(C)c1cc(C=C(C#N)C#N)cc(C(C)(C)C)c1O | -67.3%
4 | C[C@]12O[C@H](C[C@]1(O)CO)n1c3ccccc3c3c4c(c5c6ccccc6n2c5c31)CNC4=O | -84.6%
5 | C[C@]12CC[C@H](O)C[C@H]1CC[C@@H]1[C@@H]2CC[C@]2(C)[C@@H](C3=CC(=O)OC3)CC[C@]12O | -86.7%
6 | CC[C@H]1CN2CCc3cc(OC)c(OC)cc3[C@@H]2C[C@@H]1C[C@H]1NCCc2cc(OC)c(OC)cc21 | -92.7% and -98.3%
7 | COc1cc2c(c(OC)c1OC)-c1ccc(OC)c(=O)cc1[C@@H](NC(C)=O)CC2 | -46.1% and -57.8%
8 | O=C1/C(=C/c2ccccc2)C[C@@]2(O)C3Cc4ccc(O)c5c4[C@@]2(CCN3CC2CC2)[C@H]1O5 | -66%
9 | CC(C)[C@]12O[C@H]1[C@@H]1O[C@]13[C@]1(O[C@H]1C[C@H]1C4=C(CC[C@@]13C)C(=O)OC4)[C@@H]2O | -87.8% and -92.2%
10 | C[C@]12CC[C@H](O)C[C@H]1CC[C@@H]1[C@@H]2C[C@@H](O)[C@]2(C)[C@@H](C3=CC(=O)OC3)CC[C@]12O | -79.8%
11 | C=C(C)[C@H]1Cc2c(ccc3c2O[C@@H]2COc4cc(OC)c(OC)cc4[C@@H]2C3=O)O1 | -75.8%
12 | C[C@@H]1CC[C@@]2(OC1)O[C@H]1C[C@H]3[C@@H]4CC=C5C[C@@H](O[C@@H]6O[C@H](CO)[C@@H](O[C@@H]7O[C@@H](C)[C@H](O)[C@@H](O)[C@H]7O)[C@H](O)[C@H]6O[C@@H]6O[C@@H](C)[C@H](O)[C@@H](O)[C@H]6O)CC[C@]5(C)[C@H]4CC[C@]3(C)[C@H]1[C@@H]2C | -63.5%
13 | COC(=O)NC(=S)Nc1ccccc1NC(=S)NC(=O)OC | -38.9%
14 | CC(=O)O[C@@]12CO[C@@H]1C[C@H](O)[C@@]1(C)C(=O)[C@H](O)C3=C(C)[C@@H](O)C[C@@](O)([C@@H](OC(=O)c4ccccc4)[C@H]21)C3(C)C | -62.6%
15 | CCNC(=O)C[C@@H]1N=C(c2ccc(Cl)cc2)c2cc(OC)ccc2-n2c(C)nnc21 | -59.5%
16 | Cc1sc2c(c1C)C(c1ccc(Cl)cc1)=N[C@@H](CC(=O)Nc1ccc(O)cc1)c1nnc(C)n1-2 | -59.2%
17 | COc1cc2cc(c1Cl)N(C)C(=O)C[C@H](OC(=O)C(C)C)[C@]1(C)O[C@@H]1[C@H](C)[C@@H]1C[C@@](O)(NC(=O)O1)[C@H](OC)/C=C/C=C(\C)C2 | -61.7%
18 | C[C@H]1CCC/C=C/[C@@H]2C[C@H](O)C[C@H]2[C@H](O)/C=C/C(=O)O1 | -98.3% and -96.8%
19 | Cc1sc2c(c1C)C(c1ccc(Cl)cc1)=N[C@@H](CC(=O)OC(C)(C)C)c1nnc(C)n1-2 | -61.7%
20 | CO[C@H]1C[C@H](O[C@H]2CC[C@@]3(C)[C@H](CC[C@@H]4[C@@H]3CC[C@]3(C)[C@@H](C5=CC(=O)OC5)[C@@H](OC(C)=O)C[C@]43O)C2)O[C@@H](C)[C@@H]1O | -90.4%

Row | Structure (SMILES) | cell viability activity
21 | C[C@@H]1O[C@@H](O[C@@H]2C=C3CC[C@@H]4[C@H](CC[C@]5(C)[C@@H](c6ccc(=O)oc6)CC[C@]45O)[C@@]3(C)CC2)[C@H](O)[C@H](O)[C@H]1O | -87.4%
22 | C/C(=C\c1csc(C)n1)[C@@H]1C[C@@H]2O[C@@H]2CCC[C@H](C)[C@H](O)[C@@H](C)C(=O)C(C)(C)[C@@H](O)CC(=O)O1 | -51.9%
23 | C/C1=C/C[C@@H](/C(C)=C/c2csc(C)n2)OC(=O)C[C@H](O)C(C)(C)C(=O)[C@H](C)[C@@H](O)[C@@H](C)CCC1 | -42.3%
24 | CC[C@@H](C(=O)[C@@H](C)[C@@H](O)[C@H](C)[C@@H]1O[C@@H]([C@@H](CC)C(=O)O)CC[C@@H]1C)[C@H]1O[C@]2(C=C[C@@H](O)[C@]3(CC[C@@](C)([C@H]4CC[C@](O)(CC)[C@H](C)O4)O3)O2)[C@H](C)C[C@@H]1C | -71.9%
25 | COC(=O)C[C@](O)(CCC(C)(C)O)C(=O)O[C@@H]1C(OC)=C[C@]23CCCN2CCc2cc4c(cc2[C@H]13)OCO4 | -83.6%
26 | O=C1C=C2C=C[C@@H]3C[C@@]2(O1)[C@H]1CCCCN31 | -6.19%
27 | CN(C)C(=S)SSC(=S)N(C)C | -69%
28 | COc1ccc(C[C@H]2NC[C@H](O)[C@H]2OC(C)=O)cc1 | -95.3%
29 | CC(=O)O[C@H]1C[C@H](O[C@H]2[C@@H](O)C[C@H](O[C@H]3[C@@H](O)C[C@H](O[C@H]4CC[C@@]5(C)[C@H](CC[C@@H]6[C@@H]5C[C@@H](O)[C@]5(C)[C@@H](C7=CC(=O)OC7)CC[C@]65O)C4)O[C@@H]3C)O[C@@H]2C)O[C@H](C)[C@H]1O[C@@H]1O[C@H](CO)[C@@H](O)[C@H](O)[C@H]1O | -89.1%
30 | C[C@@]1(CO)[C@H](O)CC[C@@]2(C)[C@H]1CC[C@H]1C[C@@H]3C[C@@]12CC[C@]3(O)CO | -34.1%
31 | NC(=O)c1cn([C@@H]2O[C@H](CO)[C@@H](O)[C@H]2O)c2ncnc(N)c12 | -93%
32 | CC[C@@H]1/C=C/C=C/C[C@H](C)[C@H](O)[C@](C)(O)C(=O)[C@H](C)[C@@H](O)[C@H](C)C(=O)[C@H](C)[C@@H](O)[C@H](C)/C=C/C(=O)O[C@H]2[C@@H](C)[C@@H](CC1)O[C@@]1(CC[C@@H](C)[C@@H](C[C@H](C)O)O1)[C@@H]2C | -42.2%
33 | C/C=C(\C)C(=O)N[C@@H](c1ccccc1)[C@@H](O)C(=O)O[C@H]1C[C@@]2(O)[C@@H](OC(=O)c3ccccc3)[C@@H]3[C@]4(OC(C)=O)CO[C@@H]4C[C@H](O)[C@@]3(C)C(=O)[C@H](OC(C)=O)C(=C1C)C2(C)C | -69.3%
34 | C[C@]12CC[C@H]3[C@@H](CC[C@]4(O)C[C@@H](O)CC[C@]34C=O)[C@@]1(O)CC[C@@H]2C1=CC(=O)OC1 | -75.5%
35 | CCCCCCCCCCCCCCCC[n+]1ccccc1 | -79.9%
36 | O=Cc1cn(Cc2ccc(Cl)cc2)c2ccccc12 | -88.6%
37 | Fc1cc(F)c2c(c1)[C@H]1C=CC[C@H]1C(c1cccnc1)N2 (stereo not given in full) | -92.9% and -73.9%
38 | COc1ccc(CCN2CCC(Nc3nc4ccccc4n3Cc3ccc(F)cc3)CC2)cc1 | -3.92%
39 | COc1cccc2c1C(=O)c1c(O)c3c(c(O)c1C2=O)C[C@@](O)(C(=O)CO)C[C@@H]3O[C@H]1C[C@H](N2CCO[C@H](OC)C2)[C@H](O)[C@H](C)O1 | -95.3%
40 | C[C@@H]1O[C@@H](O[C@H]2C[C@@H](O)[C@]3(CO)[C@H]4[C@H](O)C[C@]5(C)[C@@H](C6=CC(=O)OC6)CC[C@]5(O)[C@@H]4CC[C@]3(O)C2)[C@H](O)[C@H](O)[C@H]1O | -87.7% and -89.1%
